Assay results taken from PubChem BioAssay (Tox21).
Records with an inconclusive call do not appear. More than one record can exist for a structure, and the calls need not agree. Active and inactive are the calls of the source. Unless noted, calls follow the shape of the dose curve; as a rule, active = well fitted curve in the direction sought with a large enough effect in the repeat runs; inconclusive = weak or mixed curves; inactive = no such curve, though single readings can be large; an effect the other way counts as inactive or inconclusive.

Key:
[1] = qHTS assay to identify aromatase inhibitors - cell viability counter screen (AID 743084);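 also: cells stimulated with testosterone during compound exposure; nearly all actives have a fitted effect of over 55% in size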; also: potency is read from the fitted curve at half-maximal effect
[2] = target: Aryl hydrocarbon receptor (Homo sapiens) (UniProt P35869); assay: qHTS assay to identify small molecule that activate the aryl hydrocarbon receptor (AhR) signaling pathway (AID 743085); also: nearly all actives have a fitted effect of over 15% in size; also: potency is read from the fitted curve at half-maximal effect;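 as to activation: HG2L7.5c1 human HepG2 liver cells with stably integrated DRE-driven firefly reporter; series mostly up to about 70 µM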
Chain of Aryl hydrocarbon receptor (Homo sapiens) (P35869 whole entry, looked up): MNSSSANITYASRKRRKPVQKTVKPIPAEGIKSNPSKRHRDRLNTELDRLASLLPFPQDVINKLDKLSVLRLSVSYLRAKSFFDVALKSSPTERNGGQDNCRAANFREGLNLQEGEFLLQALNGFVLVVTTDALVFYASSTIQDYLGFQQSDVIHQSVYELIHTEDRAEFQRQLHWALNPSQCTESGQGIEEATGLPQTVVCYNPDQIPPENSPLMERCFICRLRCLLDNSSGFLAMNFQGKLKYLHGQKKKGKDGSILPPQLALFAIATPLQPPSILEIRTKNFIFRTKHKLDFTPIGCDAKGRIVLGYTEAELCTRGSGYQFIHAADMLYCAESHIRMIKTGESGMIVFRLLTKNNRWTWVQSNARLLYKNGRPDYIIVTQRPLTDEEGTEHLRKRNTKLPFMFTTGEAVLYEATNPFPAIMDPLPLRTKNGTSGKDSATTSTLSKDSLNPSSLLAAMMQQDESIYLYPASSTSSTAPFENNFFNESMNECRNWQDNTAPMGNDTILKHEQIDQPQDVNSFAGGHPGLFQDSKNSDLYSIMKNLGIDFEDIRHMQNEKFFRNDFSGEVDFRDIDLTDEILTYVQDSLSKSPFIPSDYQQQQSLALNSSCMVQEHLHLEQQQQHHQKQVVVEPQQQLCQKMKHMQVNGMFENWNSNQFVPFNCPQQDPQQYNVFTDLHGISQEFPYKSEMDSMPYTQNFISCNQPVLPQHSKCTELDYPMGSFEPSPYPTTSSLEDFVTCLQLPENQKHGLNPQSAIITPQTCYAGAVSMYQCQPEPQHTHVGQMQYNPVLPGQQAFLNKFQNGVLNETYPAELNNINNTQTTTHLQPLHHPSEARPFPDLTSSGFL
Procedure, shortened: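 Steps: seed HepG2-AhR-luc cells; allow 5 h at 37C; pin-transfer test compound or vehicle; incubate 24 h at 37C; add viability dye (30 min, 37C) and read fluorescence; add luciferase substrate (30 min, RT) and read luminescence.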

[3] = qHTS assay to identify small molecule that activate the aryl hydrocarbon receptor (AhR) signaling pathway - cell viability counter screen (AID 743086); also: nearly all actives have a fitted effect of over 45% in size; also: potency is read from the fitted curve at half-maximal effect;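 as to viability change, negative = cytotoxic: HepG2 liver cells carrying the AhR DRE luciferase reporter; series mostly up to about 70 µM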
Procedure, shortened: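 Cytotoxicity counter screen: CellTiter-Fluor signal (30 min, 37 C) in 4000 HepG2 cells/well carrying the DRE-luciferase reporter, following 24 h compound exposure at 37 C.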

[4] = target: Peroxisome proliferator-activated receptor gamma (Homo sapiens) (UniProt P37231); assay: qHTS assay to identify small molecule agonists of the peroxisome proliferator-activated receptor gamma (PPARg) signaling pathway (AID 743094; active = well fitted activation curve with a large enough effect in the signal ratio in the repeat runs, not every such curve was filed as active; the % refers to the signal ratio)
Chain of Peroxisome proliferator-activated receptor gamma (Homo sapiens) (P37231 whole entry, looked up): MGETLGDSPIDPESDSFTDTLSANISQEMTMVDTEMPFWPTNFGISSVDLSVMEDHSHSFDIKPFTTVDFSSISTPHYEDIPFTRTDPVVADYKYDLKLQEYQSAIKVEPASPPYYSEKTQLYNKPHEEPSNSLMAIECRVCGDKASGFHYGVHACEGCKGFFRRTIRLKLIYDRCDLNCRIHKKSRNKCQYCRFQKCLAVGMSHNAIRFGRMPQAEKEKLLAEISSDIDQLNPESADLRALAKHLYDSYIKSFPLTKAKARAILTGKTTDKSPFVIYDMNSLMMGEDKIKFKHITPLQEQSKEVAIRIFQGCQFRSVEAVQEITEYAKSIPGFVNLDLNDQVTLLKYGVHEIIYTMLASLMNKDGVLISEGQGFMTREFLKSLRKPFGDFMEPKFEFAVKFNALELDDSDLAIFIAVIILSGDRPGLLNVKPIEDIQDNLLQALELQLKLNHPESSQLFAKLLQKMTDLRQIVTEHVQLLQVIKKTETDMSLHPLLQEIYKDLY
Procedure, shortened: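 Fluorescence-based beta-lactamase readout in HEK293H PPARg UAS-bla cells after 17 h compound exposure (37C) and 1 h B/G FRET substrate incubation at room temperature.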

[5] = target: Peroxisome proliferator-activated receptor gamma (Homo sapiens) (UniProt P37231); assay: qHTS assay to identify small molecule antagonists of the peroxisome proliferator-activated receptor gamma (PPARg) signaling pathway (AID 743191; calls by dose curve; also: series mostly up to about 63 µM; nearly all actives have a fitted effect of over 30% in size)
Procedure, shortened: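 Beta-lactamase reporter under UAS control in HEK293H PPARg-bla cells; compound treatment 17 h at 37C. Read-out: fluorescence intensity after 1 h room-temperature incubation with LiveBLAzer B/G FRET substrate.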

[6] = qHTS assay to identify small molecule antagonists of the peroxisome proliferator-activated receptor gamma (PPARg) signaling pathway - cell viability counter screen (AID 743194); also: nearly all actives have a fitted effect of over 55% in size
Procedure, shortened: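 Viability was measured as CellTiter-Glo luminescence in GeneBLAzer PPARg UAS-bla HEK293H cells. These cells had been exposed 17 h at 37 C to compounds together with rosiglitazone at 50 nM final, with the beta-lactamase readout taken in the same wells.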

[7] = qHTS assay for small molecule agonists of the antioxidant response element (ARE) signaling pathway (AID 743202; active = well fitted activation curve with a large enough effect in the signal ratio in the repeat runs, not every such curve was filed as active; the % refers to the signal ratio)
Procedure, shortened: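 Beta-lactamase reporter activity, read as fluorescence intensity, reflects ARE/Nrf2 pathway induction in HepG2 cells after 16 h compound exposure at 37 C; substrate loading was 2 h at room temperature.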

[8] = qHTS assay for small molecule agonists of the antioxidant response element (ARE) signaling pathway - cell viability counter screen (AID 743203; calls by dose curve; also: nearly all actives have a fitted effect of over 55% in size)
Procedure, shortened: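 Parallel cytotoxicity read-out for the ARE-bla screen: HepG2 reporter cells, 16 hrs with compounds, then CellTiter-Glo luminescence.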

[9] = qHTS assay for small molecule activators of the heat shock response signaling pathway - cell viability counter screen (AID 743209); also: nearly all actives have a fitted effect of over 50% in size
Procedure, shortened: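 To flag cytotoxic compounds, HSE-bla HeLa cells plated at 1500 cells/well were dosed for 5 h at 37 C, followed by the reporter FRET read and then CellTiter-Glo, with luminescence recorded 30 min after reagent addition.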

[10] = qHTS assay for small molecule activators of the heat shock response signaling pathway (AID 743210; active = well fitted activation curve with a large enough effect in the signal ratio in the repeat runs, with a control signal flat, not every such curve was filed as active; the % refers to the signal ratio;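 also: HeLa cells with beta-lactamase reporter driven by heat shock elements; series mostly up to about 63 µM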)
Procedure, shortened: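 Fluorescence from a cleaved B/G FRET substrate (2.5 h, room temp) reports HSE-driven beta-lactamase in HeLa cells treated 5 h at 37 C with DMSO-dissolved compounds.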
% is scaled to controls: 0 for no effect and ±100 for the full control effect.

C[C@@H](O)[C@H]1C(=O)N2C(C(=O)O)=C(S[C@@H]3CN[C@H](CNS(N)(=O)=O)C3)[C@H](C)[C@H]12
inactive: Potency [1] | Potency [2] | Potency [3] | Potency [4] | Potency [5] | Potency [6] | Potency [7] | Potency [8] | outcome [9] | outcome [10]

CC1=CC(=C(c2ccc(N)cc2)c2ccc(N)cc2)C=CC1=N
inactive: Potency [2] | viability change, negative = cytotoxic [3] -14.7% [at 8.47 µM] | activation [4] -4.84% [at 7.08 µM] | activity change, negative = cytotoxicity [6] -29.3% [at 5.95 µM] | viability change, negative = cytotoxic [8] -12.3% [at 8.36 µM] | activity change, negative = cytotoxicity [9] -5.14% [at 5.95 µM] | activation [10] -0.545% [at 5.95 µM]
active: Potency [1] 11.9 µM | Potency [3] 18.8 µM

Cc1c(N=C=O)cccc1N=C=O
inactive: Potency [1] | Potency [2] | Potency [3] | Potency [4] | Potency [5] | Potency [6] | Potency [7] | Potency [8] | outcome [10]

NC(=O)c1ccccc1
inactive: Potency [1] | Potency [2] | Potency [3] | Potency [4] | Potency [5] | Potency [6] | Potency [7] | outcome [9] | outcome [10]

COc1ccc(C(=O)c2ccc(C)cc2)c(O)c1
active: Potency [2] 9.44 µM
inactive: Potency [1] | Potency [3] | Potency [4] | Potency [5] | Potency [6] | Potency [8] | outcome [9] | outcome [10]

CC(O)C(C)O (centres undefined)
inactive: Potency [1] | Potency [2] | Potency [3] | Potency [4] | Potency [5] | Potency [6] | Potency [7] | Potency [8] | outcome [9] | outcome [10]

OCCOc1cccc(OCCO)c1
inactive: Potency [1] | Potency [2] | Potency [3] | Potency [4] | Potency [5] | Potency [6] | Potency [7]

Nc1ncnc2c1ncn2[C@@H]1O[C@H](CO)[C@@H](O)[C@H]1O
inactive: Potency [1] | Potency [2] | Potency [3] | Potency [4] | Potency [5] | Potency [6] | Potency [8] | outcome [10]

C/C(=C(\CCO)SS/C(CCO)=C(\C)N(C=O)Cc1cnc(C)nc1N)N(C=O)Cc1cnc(C)nc1N
inactive: Potency [1] | Potency [2] | Potency [3] | Potency [4] | Potency [5] | Potency [6] | Potency [7] | outcome [10]

CCCCCCCCCCCC(=O)OCC
inactive: Potency [1] | Potency [2] | Potency [3] | Potency [4] | Potency [5] | Potency [6] | Potency [7] | Potency [8] | outcome [9] | outcome [10]

O=C1c2ccccc2C(=O)C1c1ccc2ccccc2n1
inactive: Potency [1] | Potency [3] | Potency [4] | Potency [5] | Potency [6] | Potency [8] | outcome [9] | outcome [10]
active: Potency [2] 10.8 µM

CCCCCCCCCCCCN1CCOCC1
inactive: Potency [1] | Potency [2] | Potency [3] | Potency [4] | Potency [5] | Potency [6] | Potency [7] | Potency [8] | outcome [9] | outcome [10]

c1ccc(CCNc2nc(-c3ccccc3)cs2)cc1
inactive: Potency [1] | Potency [3] | Potency [4] | Potency [5] | Potency [6] | Potency [8] | outcome [10]
active: Potency [2] 15 µM

SCCOCCOCCS
inactive: Potency [1] | Potency [2] | Potency [3] | Potency [4] | Potency [5] | Potency [6] | Potency [8] | outcome [10]

CC(C)Oc1ccccc1O
inactive: Potency [1] | Potency [2] | Potency [3] | Potency [4] | Potency [6] | Potency [7] | Potency [8] | outcome [9] | outcome [10]

CC(C)(C)N
inactive: Potency [1] | Potency [2] | Potency [3] | Potency [4] | Potency [6] | Potency [7] | Potency [8] | outcome [9] | outcome [10]

CC(C)Cc1nccs1
inactive: Potency [1] | Potency [2] | Potency [3] | Potency [4] | Potency [6] | Potency [7] | Potency [8] | outcome [10]

Cc1c(Cl)cccc1[N+](=O)[O-]
inactive: Potency [1] | Potency [2] | Potency [3] | Potency [4] | Potency [6] | Potency [7] | Potency [8] | outcome [9] | outcome [10]

CC1(C)C(=O)NC(=O)N1CO
inactive: Potency [1] | Potency [2] | Potency [3] | Potency [4] | Potency [6] | Potency [7] | Potency [8] | outcome [10]

OCCc1ccncc1
inactive: Potency [1] | Potency [2] | Potency [3] | Potency [4] | Potency [6] | Potency [7] | Potency [8] | outcome [10]

CCOC(=O)CC(O)(CC(=O)OCC)C(=O)OCC
inactive: Potency [1] | Potency [2] | Potency [3] | Potency [4] | Potency [5] | Potency [6] | outcome [9] | outcome [10]

O=[N+]([O-])c1cccc(I)c1
inactive: Potency [1] | Potency [2] | Potency [3] | Potency [4] | Potency [6] | Potency [7] | Potency [8] | outcome [9] | outcome [10]

CCCc1nc(C)c2c(=O)[nH]c(-c3cc(S(=O)(=O)N4CCN(CC)CC4)ccc3OCC)nn12
inactive: Potency [1] | Potency [2] | Potency [3] | Potency [4] | Potency [5] | Potency [8] | outcome [9] | outcome [10]

CCOc1ccccc1O
inactive: Potency [1] | Potency [2] | Potency [3] | Potency [4] | Potency [6] | Potency [7] | Potency [8] | outcome [9] | outcome [10]

CC(C)CC(C)(C)C
inactive: Potency [1] | Potency [2] | Potency [3] | Potency [4] | Potency [6] | Potency [7] | Potency [8] | outcome [9] | outcome [10]

Cc1ccc(S(=O)(=O)NC(=O)NC2CCCC2)cc1
inactive: Potency [1] | Potency [2] | Potency [3] | Potency [4] | Potency [5] | Potency [7] | outcome [10]

C=CC(O)CCCCC (centres undefined)
inactive: Potency [1] | Potency [2] | Potency [3] | Potency [4] | Potency [6] | Potency [7] | Potency [8] | outcome [9] | outcome [10]
